The panel holds about 83,000 compounds, 20% with a hit somewhere; the sample as a whole holds those more often.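 Each cell line was grown in a 96-well plate and treated with one concentration of compound for 48 hours. Values below 10 were considered active.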 Values without a mark were called inactive. Active and inactive are the calls of the source.
Experiments:
Assay in all cases: NCI-60 one-dose screen, 48 h (100 = growth as untreated, 0 = no growth, -100 = all killed)
Details in all cases: 10 µM unless noted
NCI-H23 lung = test system: NCI-H23 lung
NCI-H226 lung = test system: NCI-H226 lung
NCI-H322M lung = test system: NCI-H322M lung
HOP-62 NSCLC = test system: HOP-62 NSCLC
NCI-H460 lung = test system: NCI-H460 lung
HOP-92 NSCLC = test system: HOP-92 NSCLC
NCI-H522 lung = test system: NCI-H522 lung
A549/ATCC NSCLC = test system: A549/ATCC NSCLC
786-0 renal = test system: 786-0 renal
COLO 205 colon = test system: COLO 205 colon
DU-145 prostate = test system: DU-145 prostate
K-562 leukemia = test system: K-562 leukemia
MALME-3M melanoma = test system: MALME-3M melanoma
MDA-MB-231 breast = test system: MDA-MB-231 breast
RXF 393 renal = test system: RXF 393 renal
SF-268 CNS = test system: SF-268 CNS
SF-295 CNS = test system: SF-295 CNS
SF-539 CNS = test system: SF-539 CNS
UACC-257 melanoma = test system: UACC-257 melanoma
M14 melanoma = test system: M14 melanoma

| SMILES | growth (NCI-H23 lung) [%] | growth (NCI-H226 lung) [%] | growth (NCI-H322M lung) [%] | growth (HOP-62 NSCLC) [%] | growth (NCI-H460 lung) | growth (HOP-92 NSCLC) | growth (NCI-H522 lung) [%] | growth (A549/ATCC NSCLC) [%] | growth (786-0 renal) | growth (COLO 205 colon) | growth (DU-145 prostate) [%] | growth (K-562 leukemia) | growth (MALME-3M melanoma) [%] | growth (MDA-MB-231 breast) [%] | growth (RXF 393 renal) | growth (SF-268 CNS) [%] | growth (SF-295 CNS) | growth (SF-539 CNS) | growth (UACC-257 melanoma) | growth (M14 melanoma) |
| --- | --- | --- | --- | --- | --- | --- | --- | --- | --- | --- | --- | --- | --- | --- | --- | --- | --- | --- | --- | --- |
| C#CCN(C)CCCOc1ccc(NCc2ccc(C(=O)NO)cc2)cc1Cl | 21.3 | 46.6 | 31.8 | 24.8 | 24.8% | -5.78% (active) | 13.7 | 20 | 38.9% | 3.71% (active) | 25.7 | 15.5% | 16.9 | 35.8 | -3.35% (active) | 30.3 | 0.985% (active) | 23.9% | 10.3% | 29% |
| Cc1cccc(N2CCN(C3=C(Cl)C(=O)c4ncccc4C3=O)CC2)c1 | 55.3 | 90.3 | 93.8 | 83.3 | 58.4% | 144% | 26.7 | 93.8 | 104% | 90.4% | 44.7 | 9.9% (active) | 24.4 | 84.8 | 52.2% | 82.9 | 101% | 92.1% | 61.5% | 75.3% |
| O=C(CSc1nc2ccccc2c(=O)n1-c1ccccc1)Nc1ccc(S(=O)(=O)Nc2nccs2)cc1 | 86.1 | 73.6 | 77 | 80.4 | 85.2% | 89.4% | 26.7 | 84.4 | 66.1% | 103% | 84.1 | 58.2% | 88.5 | 74.1 | 76.5% | 44.5 | 98.2% | 69% | 62.8% | 78.6% |
| O=C1[C@@H]2Cc3c([nH]c4ccccc34)[C@@H](c3ccc(Cl)cc3)N2C(=O)CN1C1CCN(Cc2ccccc2)CC1 | 72.4 | 72.5 | 87.2 | 61 | 20% | 11.3% | 20.7 | 38.6 | 67% | 46.4% | 57.5 | 3.54% (active) | 79.6 | 64.2 | 50.3% | 48 | 85.2% | 72.7% | 75.8% | 7.82% (active) |
| C#C[C@]1(O)CC[C@H]2[C@@H]3CC=C4c5sc(NCc6ccccc6)nc5CC[C@]4(C)[C@H]3CC[C@@]21C | 54.2 | 75.6 | 59.9 | 14.1 | 51.8% | 23.1% | 80 | 52 | -72.3% (active) | 37% | 71 | 1.46% (active) | 43.6 | 48.4 | -36% (active) | 47.5 | -57.6% (active) | -39.9% (active) | -10% (active) | 21.4% |
| N#C/C(=C\c1ccc(-c2ccc(Cl)c(Cl)c2)o1)C(=O)Nc1ncc(Cc2ccc(Cl)cc2)s1 | 38.2 | 73.6 | 33 | 72.1 | -42.4% (active) | 81.5% | 47.1 | 11.6 | 11.4% | 55.8% | 29.7 | 52.5% | 17.2 | 50 | 66% | 34.7 | 20.4% | 46.7% | 78.2% | 21.6% |
| Cc1ccc(/C=N/Nc2nc(Nc3ccccc3)nc(Nc3ccc(S(N)(=O)=O)cc3)n2)cc1 | 76.7 | 79.3 | 90.8 | 86.8 | 54.7% | 112% | 89.5 | 83.2 | 46.9% | 83.9% | 65.1 | 56.8% | 91.8 | 73.4 | -2.59% (active) | 87.1 | 57.7% | 44.7% | 101% | 72.8% |

From PubChem BioAssay (NCI)
